The whole screen tested about 5,500 compounds, of which about 2,000 (36%) were called active. Another 18% or so got no clear call; they are omitted. Rule as the data show it: active = normalized growth mostly below about 0.91 (no sharp cut-off); inconclusive = no clear call, values can overlap the other calls; inactive = mostly above about 0.92. The list shows a part of the results.
Experiment: chemical genetic growth profiling, strain panel (AID 1159580);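 also: tested at 20 µM; growth read once vehicle control cultures reached saturation at 30 °C; 1 = growth at the plate median or of vehicle wells; lower values mean less growth of the strain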
Conditions: growth OD
[1] = S. cerevisiae deletion strains, locus YAL013W, strain DEP1, hits give low values
[2] = S. cerevisiae deletion strains, locus YBR229C, strain ROT2, hits give low values
[3] = S. cerevisiae deletion strains, locus YDL101C, strain DUN1, hits give low values
[4] = S. cerevisiae deletion strains, locus YDR150W, strain NUM1, hits give low values
[5] = S. cerevisiae deletion strains, locus YEL061C, strain CIN8, hits give low values
[6] = S. cerevisiae deletion strains, locus YGR078C, strain PAC10, hits give low values
[7] = S. cerevisiae deletion strains, locus YHR030C, strain SLT2, hits give low values
[8] = S. cerevisiae deletion strains, locus YHR087W, strain rtc3, hits give low values
[9] = S. cerevisiae deletion strains, locus YJL187C, strain SWE1, hits give low values
[10] = S. cerevisiae deletion strains, locus YJR043C, strain POL32, hits give low values
[11] = S. cerevisiae deletion strains, locus YJR075W, strain HOC1, hits give low values
[12] = S. cerevisiae deletion strains, locus YLR039C, strain RIC1, hits give low values
[13] = S. cerevisiae deletion strains, locus YLR058C, strain SHM2 (second series), hits give low values
[14] = S. cerevisiae deletion strains, locus YLR085C, strain ARP6, hits give low values
[15] = S. cerevisiae deletion strains, locus YLR262C, strain YPT6, hits give low values
[16] = S. cerevisiae deletion strains, locus YML094W, strain GIM5, hits give low values
[17] = S. cerevisiae deletion strains, locus YMR219W, strain ESC1, hits give low values
[18] = S. cerevisiae deletion strains, locus YMR263W, strain SAP30, hits give low values
[19] = S. cerevisiae deletion strains, locus YMR307W, strain GAS1, hits give low values
[20] = S. cerevisiae deletion strains, locus YNL153C, strain GIM3, hits give low values
[21] = S. cerevisiae deletion strains, locus YNL298W, strain CLA4 (second series), hits give low values
[22] = S. cerevisiae deletion strains, locus YNL322C, strain KRE1, hits give low values
[23] = S. cerevisiae deletion strains, locus YNR030W, strain Alg12, hits give low values
[24] = S. cerevisiae deletion strains, locus YPL055C, strain LGE1, hits give low values
[25] = S. cerevisiae deletion strains, locus YPR135W, strain CTF4, hits give low values

Measured: normalized growth

O=C(CSc1nnc(NC(=O)c2cccc([N+](=O)[O-])c2)s1)Nc1ccc2c(c1)OCO2
inactive: [1] 0.991 | [2] 0.995 | S. cerevisiae deletion strains, locus YCL061C, strain MRC1, hits give low values 1.01 | [3] 0.986 | [4] 0.982 | [5] 0.982 | [6] 0.991 | [7] 0.985 | [8] 0.997 | [9] 0.995 | [10] 0.977 | [11] 1.02 | [12] 0.976 | [13] 0.985 | [14] 0.996 | [15] 0.985 | [16] 0.948 | [17] 1 | [18] 1.01 | [19] 1.05 | [20] 1.01 | [21] 1 | [22] 0.989 | [23] 1.01 | [24] 0.998 | [25] 0.939

O=C(Nc1nncs1)c1ccncc1
inactive: [1] 0.983 | [2] 1 | [3] 0.999 | S. cerevisiae deletion strains, locus YDL134C, strain PPH21, hits give low values 1.02 | [4] 0.946 | [5] 0.999 | [6] 1 | [7] 0.996 | [8] 1 | [9] 0.992 | [10] 1.01 | [11] 0.991 | S. cerevisiae deletion strains, locus YKL190W, strain CNB1, hits give low values 1.03 | [12] 1.08 | [13] 1 | [14] 1.04 | [15] 1.05 | [16] 1.02 | [17] 1 | [18] 0.949 | [19] 1.02 | S. cerevisiae deletion strains, locus YNL128W, strain TEP1, hits give low values 1.02 | [20] 0.995 | [21] 1.07 | [22] 1 | [23] 1.04 | S. cerevisiae deletion strains, locus YOL006C, strain TOP1, hits give low values 1.08 | [24] 0.888 | S. cerevisiae deletion strains, locus YPL241C, strain CIN2, hits give low values 1.03 | [25] 1.05 | S. cerevisiae strains, strain wild type, hits give low values 1.04

Source: PubChem BioAssay AID1159580 (chemical genetic matrix, 2015)
